Measured values from PubChem BioAssay AID1159580 (chemical genetic matrix, 2015).
Where “and” joins values, the source holds several entries; their conditions need not be identical. Identical values can stand only once. Among all 5,500 compounds or so, about 2,000 (36%) were called active. Roughly 18% stayed inconclusive and do not appear here. Rule as the data show it: active = normalized growth mostly below about 0.91 (no sharp cut-off); inconclusive = no clear call, values can overlap the other calls; inactive = mostly above about 0.92. Some of the results follow.

Assay: chemical genetic growth profiling, strain panel (AID 1159580);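 also: tested at 20 µM; growth read once vehicle control cultures reached saturation at 30 °C; 1 = growth at the plate median or of vehicle wells; lower values mean less growth of the strain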
Details: S. cerevisiae deletion strains, growth OD

Measured: normalized growth

COc1cc(O)c(C(C)=O)c(OC)c1
active: locus YDR195W, strain ref2 1.16 [resistant] | locus YER155C, strain BEM2 (second series), stronger effect = lower value 0.8
inactive: locus YAL013W, strain DEP1, stronger effect = lower value 1.02 | locus YAL021C, strain ccr4, stronger effect = lower value 1.01 | locus YAL026C, strain drs2, stronger effect = lower value 0.968 | locus YAL030W, strain snc1, stronger effect = lower value 1 | locus YBL061C, strain skt5, stronger effect = lower value 0.992 | locus YBR009C, strain hhf1, stronger effect = lower value 0.957 | locus YBR021W, strain FUR4, stronger effect = lower value 1.02 | locus YBR023C, strain chs3, stronger effect = lower value 0.995 | locus YBR171W, strain sec66, stronger effect = lower value 0.993 | locus YBR229C, strain ROT2, stronger effect = lower value 1.01 | locus YBR231C, strain swc5, stronger effect = lower value 0.994 | locus YBR279W, strain paf1, stronger effect = lower value 1 | locus YCL011C, strain gbp2, stronger effect = lower value 0.99 | locus YCL016C, strain dcc1, stronger effect = lower value 1.01 | locus YCL029C, strain bik1, stronger effect = lower value 1.01 | locus YCL061C, strain MRC1, stronger effect = lower value 0.965 | locus YCL069W, strain vba3, stronger effect = lower value 1 | locus YCR088W, strain abp1, stronger effect = lower value 0.993 | locus YDL005C, strain med2, stronger effect = lower value 1.03 | locus YDL035C, strain GPR1, stronger effect = lower value 1.04 | locus YDL040C, strain nat1, stronger effect = lower value 0.999 | locus YDL074C, strain BRE1, stronger effect = lower value 1.04 | locus YDL101C, strain DUN1, stronger effect = lower value 1.01 | locus YDL134C, strain PPH21, stronger effect = lower value 0.999 | locus YDL185W, strain tfp1, stronger effect = lower value 0.992 | locus YDL192W, strain arf1, stronger effect = lower value 1.01 | locus YDR001C, strain nth1, stronger effect = lower value 0.996 | locus YDR069C, strain doa4, stronger effect = lower value 1.03 | locus YDR101C, strain arx1, stronger effect = lower value 1 | locus YDR137W, strain rgp1, stronger effect = lower value 1.03 | locus YDR150W, strain NUM1, stronger effect = lower value 0.982 | locus YDR159W, strain sac3, stronger effect = lower value 0.936 | locus YDR162C, strain NBP2, stronger effect = lower value 1.05 | locus YDR297W, strain sur2, stronger effect = lower value 1.01 | locus YDR318W, strain mcm21, stronger effect = lower value 1 | locus YDR334W, strain swr1, stronger effect = lower value 1 | locus YDR335W, strain msn5, stronger effect = lower value 1.01 | locus YDR388W, stronger effect = lower value 1 | locus YDR392W, strain spt3, stronger effect = lower value 0.842 | locus YDR502C, strain sam2, stronger effect = lower value 0.983 | locus YEL003W, strain gim4, stronger effect = lower value 0.984 | locus YEL037C, strain rad23, stronger effect = lower value 0.998 | locus YEL061C, strain CIN8 (second series), stronger effect = lower value 1 | locus YEL061C, strain CIN8, stronger effect = lower value 1.01 | locus YER015W, strain faa2, stronger effect = lower value 1.01 | locus YER016W, strain bim1, stronger effect = lower value 1 | locus YER110C, stronger effect = lower value 0.982 | locus YER111C, strain swi4, stronger effect = lower value 1 | locus YER155C, strain BEM2, stronger effect = lower value 1.01 | locus YER167W, strain BCK2, stronger effect = lower value 1.01 | locus YFR010W, strain ubp6, stronger effect = lower value 0.999 | locus YGL078C, strain dbp3, stronger effect = lower value 0.991 | locus YGL086W, strain mad1, stronger effect = lower value 0.988 | locus YGL167C, strain pmr1, stronger effect = lower value 1.01 | locus YGL173C, strain kem1, stronger effect = lower value 0.988 | locus YGL227W, strain vid30, stronger effect = lower value 0.997 | locus YGL240W, strain doc1, stronger effect = lower value 0.916 | locus YGL248W, strain PDE1, stronger effect = lower value 0.996 | locus YGL253W, strain hxk2, stronger effect = lower value 0.984 | locus YGR078C, strain PAC10, stronger effect = lower value 0.989 | locus YGR135W, strain pre9, stronger effect = lower value 0.957 | locus YGR252W, strain gcn5, stronger effect = lower value 0.921 | locus YHR013C, strain ard1, stronger effect = lower value 1.01 | locus YHR027C, strain rpn1, stronger effect = lower value 1.01 | locus YHR030C, strain SLT2, stronger effect = lower value 1.01 and 0.966 | locus YHR079C, strain IRE1 (second series), stronger effect = lower value 1 | locus YHR079C, strain IRE1, stronger effect = lower value 0.965 | locus YHR094C, strain hxt1, stronger effect = lower value 0.993 | locus YHR129C, strain ARP1, stronger effect = lower value 1.02 | locus YHR142W, strain chs7, stronger effect = lower value 0.929 | locus YHR200W, strain rpn10, stronger effect = lower value 0.98 | locus YIL066C, strain RNR3, stronger effect = lower value 1.02 | locus YIL073C, strain SPO22, stronger effect = lower value 0.967 | locus YIL125W, strain kgd1, stronger effect = lower value 1 | locus YIR030C, strain dcg1, stronger effect = lower value 0.997 | locus YJL092W, strain hpr5, stronger effect = lower value 0.992 | locus YJL095W, strain BCK1 (second series), stronger effect = lower value 0.996 | locus YJL095W, strain BCK1, stronger effect = lower value 1.02 and 0.967 | locus YJL115W, strain asf1, stronger effect = lower value 1.01 | locus YJL129C, strain trk1, stronger effect = lower value 0.995 | locus YJL134W, strain LCB3, stronger effect = lower value 1 | locus YJL154C, strain vps35, stronger effect = lower value 1.01 | locus YJL164C, strain tpk1, stronger effect = lower value 0.976 | locus YJL166W, strain qcr8, stronger effect = lower value 0.978 | locus YJL168C, strain set2, stronger effect = lower value 0.993 | locus YJL187C, strain SWE1 (second series), stronger effect = lower value 1.01 | locus YJL187C, strain SWE1, stronger effect = lower value 1 | locus YJR066W, strain TOR1, stronger effect = lower value 0.89 | locus YKL009W, strain mrt4, stronger effect = lower value 1.02 | locus YKL068W, stronger effect = lower value 0.99 | locus YKL085W, strain MDH1 (second series), stronger effect = lower value 1.01 | locus YKL085W, strain MDH1, stronger effect = lower value 1.01 | locus YKL160W, strain elf1, stronger effect = lower value 0.986 | locus YKL190W, strain CNB1, stronger effect = lower value 1.01 | locus YKR001C, strain vps1, stronger effect = lower value 0.998 | locus YKR026C, strain gcn3, stronger effect = lower value 0.994 | locus YKR091W, strain srl3, stronger effect = lower value 0.998 | locus YLL001W, strain dnm1, stronger effect = lower value 0.992 | locus YLL026W, stronger effect = lower value 0.992 | locus YLL041C, strain sdh2, stronger effect = lower value 0.998 | locus YLR027C, strain aat2, stronger effect = lower value 0.987 | locus YLR039C, strain RIC1, stronger effect = lower value 1.1 | locus YLR058C, strain SHM2, stronger effect = lower value 1.02 | locus YLR102C, strain apc9, stronger effect = lower value 0.992 | locus YLR113W, strain HOG1, stronger effect = lower value 0.955 | locus YLR221C, strain rsa3, stronger effect = lower value 0.971 | locus YLR258W, strain gsy2, stronger effect = lower value 0.982 | locus YLR262C, strain YPT6 (second series), stronger effect = lower value 1.01 | locus YLR262C, strain YPT6, stronger effect = lower value 1.15 | locus YLR268W, strain sec22, stronger effect = lower value 1.01 | locus YLR320W, strain mms22, stronger effect = lower value 0.972 | locus YLR330W, strain CHS5, stronger effect = lower value 1.01 | locus YLR342W, strain FKS1, stronger effect = lower value 1.01 | locus YLR357W, strain rsc2, stronger effect = lower value 1.01 | locus YLR370C, strain arc18, stronger effect = lower value 1 | locus YLR371W, strain rom2, stronger effect = lower value 0.975 | locus YLR384C, strain iki3, stronger effect = lower value 1.01 | locus YLR418C, strain cdc73, stronger effect = lower value 0.998 | locus YML016C, strain PPZ1, stronger effect = lower value 1 | locus YML032C, strain rad52, stronger effect = lower value 1.01 | locus YML120C, strain ndi1, stronger effect = lower value 0.99 | locus YML124C, strain tub3, stronger effect = lower value 0.988 | locus YMR058W, strain fet3, stronger effect = lower value 0.972 | locus YMR078C, strain ctf18, stronger effect = lower value 0.98 | locus YMR125W, strain sto1, stronger effect = lower value 1.06 | locus YMR129W, stronger effect = lower value 1.01 | locus YMR205C, strain PFK2, stronger effect = lower value 1 | locus YMR223W, strain ubp8, stronger effect = lower value 0.989 | locus YMR231W, strain pep5, stronger effect = lower value 1.02 | locus YMR307W, strain GAS1, stronger effect = lower value 1.02 | locus YNL067W, strain RPL9B, stronger effect = lower value 1 | locus YNL071W, strain lat1, stronger effect = lower value 0.985 | locus YNL128W, strain TEP1, stronger effect = lower value 1.03 | locus YNL153C, strain GIM3, stronger effect = lower value 1.02 | locus YNL183C, strain NPR1, stronger effect = lower value 0.918 | locus YNL209W, strain ssb2, stronger effect = lower value 1 | locus YNL233W, strain BNI4, stronger effect = lower value 1.03 | locus YNL248C, strain rpa49, stronger effect = lower value 0.969 | locus YNL250W, strain rad50, stronger effect = lower value 0.99 | locus YNL271C, strain bni1, stronger effect = lower value 0.985 | locus YNL298W, strain CLA4, stronger effect = lower value 1 | locus YNL307C, strain MCK1, stronger effect = lower value 0.978 | locus YNL322C, strain KRE1 (second series), stronger effect = lower value 1.01 | locus YNR049C, strain mso1, stronger effect = lower value 1.01 | locus YNR052C, strain pop2, stronger effect = lower value 0.988 | locus YOL006C, strain TOP1, stronger effect = lower value 1.06 | locus YOL012C, strain htz1 0.925 | locus YOL147C, strain pex11, stronger effect = lower value 1 | locus YOR001W, strain rrp6, stronger effect = lower value 0.959 | locus YOR061W, strain CKA2, stronger effect = lower value 1.03 | locus YOR069W, strain VPS5, stronger effect = lower value 1 | locus YOR070C, strain gyp1, stronger effect = lower value 0.998 | locus YOR080W, strain dia2, stronger effect = lower value 1.01 | locus YOR083W, strain WHI5, stronger effect = lower value 0.965 | locus YOR106W, strain vam3, stronger effect = lower value 0.972 | locus YOR136W, strain idh2, stronger effect = lower value 1 | locus YOR144C, strain elg1, stronger effect = lower value 0.999 | locus YOR184W, strain ser1, stronger effect = lower value 1.03 | locus YOR231W, strain MKK1, stronger effect = lower value 0.956 | locus YOR265W, strain rbl2, stronger effect = lower value 0.989 | locus YOR270C, strain vph1, stronger effect = lower value 0.915 | locus YOR290C, strain snf2, stronger effect = lower value 0.95 | locus YOR316C, strain cot1, stronger effect = lower value 0.995 | locus YPL051W, strain arl3, stronger effect = lower value 0.966 | locus YPL078C, strain atp4, stronger effect = lower value 0.954 | locus YPL106C, strain sse1, stronger effect = lower value 0.982 | locus YPL240C, strain hsp82, stronger effect = lower value 1 | locus YPL256C, strain CLN2, stronger effect = lower value 0.978 | locus YPR119W, strain clb2, stronger effect = lower value 0.988 | locus YPR141C, strain kar3, stronger effect = lower value 0.993 | locus YPR163C, strain tif3, stronger effect = lower value 0.986 | locus YPR167C, strain met16, stronger effect = lower value 0.991 | strain wtn01, stronger effect = lower value 0.991
